Data: PubChem BioAssay (NCATS)
Results filed as inconclusive are left out. Calls of active or inactive are those of the source. Unless noted, calls follow the shape of the dose curve; as a rule, active = well fitted curve in either direction with a large enough effect (not every such curve was filed as active); inconclusive = small, poorly fitted or top-dose-only effect, or another doubt; inactive = flat fitted curve, though single readings scatter.

Assays:
[1] = target: Lysosomal acid glucosylceramidase (Homo sapiens) (UniProt P04062); assay: Glucocerebrosidase-p2 (AID 348; in the data active = potency below about 10 µM; also: potency is read from the fitted curve at half-maximal effect); settings: purified GBA, blue fluorogenic substrate, 40 min
In short: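 Compounds titrated from 0.6 nM upwards against 0.2 nM enzyme in pH 5.9 citric acid/KH2PO4, taurocholate, tween-20; blue fluorogenic substrate 80 uM, 40 min room temperature, stopped and read Ex 365/Em 440 for AC50.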

[2] = AP1 Signaling Pathway (AID 357); settings: ME-180 AP-1-bla reporter, EGF-induced, beta-lactamase ratio, 5 h; at 7.69 µM (top of the series) unless noted; also: % is scaled to controls: 0 for no effect and ±100 for the full control effect
In short: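 ME-180 cells with beta-lactamase reporter under AP-1 response element, stimulated with EC50 EGF; compounds tested in titration series, 5 h at 37 °C. CCF4 substrate added 2.5 h at room temperature; 460/530 nm emission ratio gave %activity and AC50.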

[3] = NFAT Signaling Pathway (AID 444); settings: Jurkat NFAT-bla M1, carbachol, beta-lactamase ratio, 5 h; at 7.69 µM (top of the series) unless noted;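 also: carbachol stimulus at about its EC50 of 1 µM final; % is scaled to controls: 0 for no effect and ±100 for the full control effect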
In short: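 Jurkat cells with NFAT-driven β-lactamase reporter and co-expressed M1 receptor, stimulated with carbachol (final 1 uM, ~EC50), compound titration, 5 h at 37 °C. CCF4 loaded 1 h at RT; 460/530 nm ratio gave %activity and AC50.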

[4] = Stat Signaling Pathway (AID 446); settings: ME-180 (cervical carcinoma) SIE beta-lactamase reporter, IL-6 stimulated, 5 h; at 7.69 µM (top of the series) unless noted;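 also: ME-180 cervical cancer cells given 40 pM IL-6 alongside compound; SIE-controlled beta-lactamase reporter measured as 460/530 nm FRET emission ratio; % is scaled to controls: 0 for no effect and ±100 for the full control effect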
In short: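 IL-6/STAT signaling read in ME-180 cells via an SIE beta-lactamase reporter. Stimulus was 40 pM IL-6 (its AC50) for 5 hrs, so both activation and inhibition register.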

[5] = target: Glucocorticoid receptor (Homo sapiens) (UniProt P04150); assay: GR-EFC Redistribution (AID 451; calls by dose curve; also: potency is read from the fitted curve at half-maximal effect); settings: CHO-K1 GR-EFC translocation, beta-gal luminescence, 2 h
In short: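 CHO-K1 cells expressing nuclear EA and GR-ED fragments of b-gal; compounds titrated up to 46 uM final, 2 h at 37 C. GR nuclear translocation read as complemented b-gal luminescence after 1 h RT detection.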

[6] = target: Mitogen-activated protein kinase 10 (Mus musculus) (UniProt Q61831); assay: JNK3 AlphaScreen Assay (AID 530); settings: JNK3 lysate, c-Jun phosphorylation; series mostly up to 57.1 µM;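 also: kinase came from lysate of stimulated human HepG2 cells; signal reports phosphorylation of biotinylated GST-cJun 1-79 at Ser73 with 10 µM ATP; % is scaled to controls: 0 for no effect and ±100 for the full control effect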
In short: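 qHTS format: compounds tested as titrations against IL-1beta/TNF-alpha-activated HepG2 lysate JNK3 with biotin-GST-cJun substrate and 10 uM ATP at room temperature. Loss of anti-phospho-cJun AlphaScreen signal indicates inhibition.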

[7] = target: 3',5'-cyclic-AMP phosphodiesterase 4B (Homo sapiens) (UniProt Q07343); assay: qHTS Assay for Inhibitors of PDE-IV (AID 607; active = well fitted activation curve with a large enough effect in the main read-out, with a control signal flat, not every such curve was filed as active; also: % of control where 0% means no effect); settings: HEK293 ACTOne CNG channel cells, membrane potential fluorescence; series mostly up to 22.9 µM
In short: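 Live HEK293 cells with a modified cyclic nucleotide-gated (CNG) channel report intracellular cAMP via membrane-potential dye fluorescence (ex 535/em 590 nm). Endogenous PDE-IV was targeted. Compounds were tested at up to 22.9 uM final; RO 20-1724 100 uM served as control.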

[8] = qHTS Assay for Lipid Storage Modulators (AID 1519; calls by dose curve); settings: Drosophila S3 cells, BODIPY lipid droplet/cell ratio, laser cytometry, cells loaded with oleic acid; for activity change, negative = inhibition: at 57.5 µM (top of the series)
In short: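 Cells seeded at 5,000 per well were treated with compounds over a concentration series and loaded with oleic acid (400 uM, as added). Lipid droplet fluorescence (488 nm excitation, 500-530 nm channel) was read by laser-scanning cytometry and normalized to 20 uM Triacsin C.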

[9] = Primary qHTS for small molecule stabilizers of the endoplasmic reticulum resident proteome: Secreted ER Calcium Modulated Protein (SERCaMP) assay (AID 1508630; active = well fitted curve in the direction sought with a large enough effect; an effect the other way counts as inactive or inconclusive; also: % is scaled to controls: 0 for no effect and ±100 for the full control effect); settings: SH-SY5Y GLuc-SERCaMP (Gaussia luciferase released on ER calcium loss) secretion, thapsigargin, luminescence; series mostly up to 38.4 µM
In short: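 GLuc-SERCaMP-expressing SH-SY5Y cells, pretreated 16 h with compound, are challenged with thapsigargin to empty ER calcium stores; after 4 h, coelenterazine is added directly to the medium and luminescence is imaged.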

[10] = target: Glucocorticoid receptor (Homo sapiens) (UniProt P04150); assay: GR-GFP Redistribution (AID 450;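 active = compounds whose dose series gives a full or clear partial fitted curve of increased nuclear translocation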; also: potency is read from the fitted curve at half-maximal effect); settings: U2OS GR-GFP nuclear translocation, laser cytometry, 2 h
[11] = target: Cytochrome P450 3A4 (Homo sapiens) (UniProt P08684); assay: qHTS Assay for Inhibitors and Substrates of Cytochrome P450 3A4 (AID 884; active = well fitted curve in the direction sought with a large enough effect; an effect the other way counts as inactive or inconclusive; also: potency is read from the fitted curve at half-maximal effect; nearly all actives have a fitted effect of over 50% in size); settings: recombinant CYP3A4, Luciferin-PPXE luminescence; series mostly up to 57.1 µM
In short: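 20 nM human CYP3A4 with 25 uM Luciferin-PPXE (at KM) in 200 mM KPO4, preincubated 10 min with compound; NADPH regeneration started a 60 min RT reaction. Luciferin detected by luminescence, normalized to 57 uM ketoconazole as full inhibition.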

[12] = target: Cytochrome P450 3A4 (Homo sapiens) (UniProt P08684); assay: qHTS Assay for Activators of Cytochrome P450 3A4 (AID 885; active = well fitted curve in the direction sought with a large enough effect; an effect the other way counts as inactive or inconclusive; also: nearly all actives have a fitted effect of over 65% in size; also: potency is read from the fitted curve at half-maximal effect); settings: recombinant CYP3A4, Luciferin-PPXE luminescence, 60 min; series mostly up to 57.1 µM
In short: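 Quantitative HTS format: compounds preincubated with 20nM human CYP3A4 and Luciferin-PPXE substrate at KM, reaction started by NADPH regeneration, stopped after 60 min, luciferase luminescence read 20 min later.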

[13] = Confirmation and Secondary Assay for Modulators of Hemoglobin Beta Chain Splicing at IVS2 654 locus (AID 910; active = well fitted curve in the direction sought with a large enough effect; an effect the other way counts as inactive or inconclusive;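 also: HeLa cells stably carrying EGFP split by mutant beta-globin IVS2-654 intron; % of control where 0% means no effect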); settings: HeLa EGFP-654 splicing reporter, GFP fluorescence, 48 h; series mostly up to 38.3 µM
In short: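 HeLa cells stably expressing EGFP interrupted by β-globin IVS2-654 intron, seeded overnight in Opti-MEM/2% FCS, then treated 2 days at 37 °C. Restored splicing read as total peak GFP intensity per well by laser scanning cytometry (488 nm excitation, 500–520 nm emission); 500 nM antisense PNA as control.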

[14] = target: Cytochrome P450 1A2 (Homo sapiens) (UniProt P05177); assay: p450-cyp1a2 (AID 410; calls by dose curve;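 also: -100% = full effect of reference inhibitor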); settings: recombinant CYP1A2, luciferin-ME demethylation, luminescence; series mostly up to 57 µM
In short: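 Inhibition was calculated relative to 57 uM furafylline (full inhibition). The reaction used human CYP1A2 at 20nM with Luciferin-ME at its Km, 100uM, driven by an NADPH-regenerating system for 60 min at room temperature.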

[15] = target: Cytochrome P450 2D6 (Homo sapiens) (UniProt P10635); assay: qHTS Assay for Inhibitors and Substrates of Cytochrome P450 2D6 (AID 891; active = well fitted curve in the direction sought with a large enough effect; an effect the other way counts as inactive or inconclusive; also: potency is read from the fitted curve at half-maximal effect; nearly all actives have a fitted effect of over 60% in size); settings: recombinant CYP2D6, luciferin-ME EGE luminescence; series mostly up to 57.1 µM
In short: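 Human CYP2D6 (5 nM) with 30 uM Luciferin-ME EGE (at Km) in 100 mM KPO4, compound preincubated 10 min, then NADPH regeneration system for 60 min at room temperature. Luciferin read by luminescence; normalized to 1.43 uM quinidine.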

[16] = Confirmation and Secondary Assay for Modulators of Hemoglobin Beta Chain Splicing at IVS2 705 locus (AID 930; active = well fitted curve in the direction sought with a large enough effect; an effect the other way counts as inactive or inconclusive;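 also: HeLa cells stably expressing the EGFP-705 splicing reporter; GFP fluorescence per well restored by corrected splicing of the IVS2-705 intron in EGFP; % of control where 0% means no effect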); settings: HeLa EGFP-705 splicing reporter, GFP fluorescence, 48 h; series mostly up to 38.3 µM
In short: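 HeLa IVS2-705 EGFP reporter cells, 500/well, compound 2 d at 37C; correct splicing yields fluorescent EGFP. Control: 500 nM antisense PNA. Read-out: total peak GFP intensity.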

[17] = target: Ubiquitin carboxyl-terminal hydrolase 1 (Homo sapiens) (UniProt O94782); assay: Inhibitors of USP1/UAF1: Pilot qHTS (AID 504865; active = well fitted curve in the direction sought with a large enough effect; an effect the other way counts as inactive or inconclusive;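 also: rhodamine fluorescence freed from ubiquitin-rhodamine substrate followed over time; top concentration of the series differs between compounds; % is scaled to controls: 0 for no effect and ±100 for the full control effect; nearly all actives have a fitted effect of over 35% in size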); settings: purified USP1/UAF1, Ub-rhodamine cleavage fluorescence; series mostly up to 54.9 µM
In short: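 USP1/UAF1 complex at 1 nM preincubated 15 min at room temperature with compound, then Ub-Rho substrate added at 150 nM final. Fluorescence (480/540 nm) read kinetically in 50 mM HEPES pH 7.8, 0.5 mM EDTA, 1 mM TCEP, 0.1 mg/ml BSA, 0.01% Tween-20.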

[18] = target: Cytochrome P450 2C19 (Homo sapiens) (UniProt P33261); assay: qHTS Assay for Inhibitors and Substrates of Cytochrome P450 2C19 (AID 899; active = well fitted curve in the direction sought with a large enough effect; an effect the other way counts as inactive or inconclusive; also: potency is read from the fitted curve at half-maximal effect; nearly all actives have a fitted effect of over 60% in size); settings: recombinant CYP2C19, luciferin-H EGE luminescence; series mostly up to 57.1 µM
In short: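 Signal comes from luciferase acting on luciferin released by CYP2C19-mediated hydroxylation of Luciferin-H EGE, 10uM (KM). Assay mix: 5nM enzyme, 50mM KPO4; 60 min at 37C with NADPH regeneration. Data normalized against 57uM ketoconazole.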

[19] = measured here: cell count channel max response
[20] = measured here: lipid channel max response

Chain of Lysosomal acid glucosylceramidase (Homo sapiens) (P04062 whole entry, looked up): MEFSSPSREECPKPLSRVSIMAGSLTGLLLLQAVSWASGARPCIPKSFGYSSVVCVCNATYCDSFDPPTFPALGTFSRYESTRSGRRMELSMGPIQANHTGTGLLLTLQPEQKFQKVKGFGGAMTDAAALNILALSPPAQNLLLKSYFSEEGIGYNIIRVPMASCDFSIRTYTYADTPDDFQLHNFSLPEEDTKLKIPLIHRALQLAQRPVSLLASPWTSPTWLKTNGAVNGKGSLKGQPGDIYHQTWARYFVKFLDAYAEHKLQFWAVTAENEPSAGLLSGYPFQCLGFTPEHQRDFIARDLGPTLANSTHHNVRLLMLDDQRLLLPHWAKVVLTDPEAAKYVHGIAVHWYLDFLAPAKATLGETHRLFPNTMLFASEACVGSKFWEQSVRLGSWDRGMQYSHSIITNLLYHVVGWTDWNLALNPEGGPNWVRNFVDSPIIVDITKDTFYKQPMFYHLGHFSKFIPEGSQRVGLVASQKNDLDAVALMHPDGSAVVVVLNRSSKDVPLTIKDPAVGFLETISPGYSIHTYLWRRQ
Chain of Cytochrome P450 3A4 (Homo sapiens) (P08684 whole entry, looked up): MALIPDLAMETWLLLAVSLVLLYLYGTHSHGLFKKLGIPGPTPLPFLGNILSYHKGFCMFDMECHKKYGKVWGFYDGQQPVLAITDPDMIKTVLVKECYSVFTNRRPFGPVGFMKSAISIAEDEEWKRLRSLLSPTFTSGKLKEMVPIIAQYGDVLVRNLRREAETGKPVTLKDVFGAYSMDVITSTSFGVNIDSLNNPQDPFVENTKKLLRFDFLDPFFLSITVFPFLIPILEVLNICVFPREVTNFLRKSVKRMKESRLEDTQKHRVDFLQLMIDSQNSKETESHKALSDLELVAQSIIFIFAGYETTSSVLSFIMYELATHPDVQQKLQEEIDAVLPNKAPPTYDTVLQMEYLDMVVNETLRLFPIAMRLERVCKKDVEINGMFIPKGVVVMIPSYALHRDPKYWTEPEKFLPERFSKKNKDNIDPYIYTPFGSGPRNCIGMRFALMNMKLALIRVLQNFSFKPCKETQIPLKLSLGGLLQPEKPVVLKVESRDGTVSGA
Chain of 3',5'-cyclic-AMP phosphodiesterase 4B (Homo sapiens) (Q07343 whole entry, looked up): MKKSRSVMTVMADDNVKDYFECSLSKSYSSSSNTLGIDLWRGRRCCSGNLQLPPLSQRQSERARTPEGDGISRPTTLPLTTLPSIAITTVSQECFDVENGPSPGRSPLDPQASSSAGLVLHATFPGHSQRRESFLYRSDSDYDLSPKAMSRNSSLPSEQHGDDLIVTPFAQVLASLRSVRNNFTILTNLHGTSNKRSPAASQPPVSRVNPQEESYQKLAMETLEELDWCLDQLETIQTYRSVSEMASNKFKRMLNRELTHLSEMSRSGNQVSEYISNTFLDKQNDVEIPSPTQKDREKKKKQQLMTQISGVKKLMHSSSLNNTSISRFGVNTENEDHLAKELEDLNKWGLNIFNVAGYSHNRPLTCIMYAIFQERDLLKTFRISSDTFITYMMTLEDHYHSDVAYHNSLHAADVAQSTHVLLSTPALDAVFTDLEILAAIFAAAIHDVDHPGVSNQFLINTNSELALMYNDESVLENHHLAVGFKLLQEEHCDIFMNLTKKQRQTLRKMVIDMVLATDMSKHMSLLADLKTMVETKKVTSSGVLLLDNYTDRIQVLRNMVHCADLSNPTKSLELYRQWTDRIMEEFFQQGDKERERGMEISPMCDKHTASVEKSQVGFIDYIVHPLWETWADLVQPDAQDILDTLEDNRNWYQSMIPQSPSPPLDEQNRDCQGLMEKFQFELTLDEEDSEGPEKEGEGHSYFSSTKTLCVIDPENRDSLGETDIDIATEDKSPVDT
Chain of Glucocorticoid receptor (Homo sapiens) (P04150 whole entry, looked up, the tested form may be a part): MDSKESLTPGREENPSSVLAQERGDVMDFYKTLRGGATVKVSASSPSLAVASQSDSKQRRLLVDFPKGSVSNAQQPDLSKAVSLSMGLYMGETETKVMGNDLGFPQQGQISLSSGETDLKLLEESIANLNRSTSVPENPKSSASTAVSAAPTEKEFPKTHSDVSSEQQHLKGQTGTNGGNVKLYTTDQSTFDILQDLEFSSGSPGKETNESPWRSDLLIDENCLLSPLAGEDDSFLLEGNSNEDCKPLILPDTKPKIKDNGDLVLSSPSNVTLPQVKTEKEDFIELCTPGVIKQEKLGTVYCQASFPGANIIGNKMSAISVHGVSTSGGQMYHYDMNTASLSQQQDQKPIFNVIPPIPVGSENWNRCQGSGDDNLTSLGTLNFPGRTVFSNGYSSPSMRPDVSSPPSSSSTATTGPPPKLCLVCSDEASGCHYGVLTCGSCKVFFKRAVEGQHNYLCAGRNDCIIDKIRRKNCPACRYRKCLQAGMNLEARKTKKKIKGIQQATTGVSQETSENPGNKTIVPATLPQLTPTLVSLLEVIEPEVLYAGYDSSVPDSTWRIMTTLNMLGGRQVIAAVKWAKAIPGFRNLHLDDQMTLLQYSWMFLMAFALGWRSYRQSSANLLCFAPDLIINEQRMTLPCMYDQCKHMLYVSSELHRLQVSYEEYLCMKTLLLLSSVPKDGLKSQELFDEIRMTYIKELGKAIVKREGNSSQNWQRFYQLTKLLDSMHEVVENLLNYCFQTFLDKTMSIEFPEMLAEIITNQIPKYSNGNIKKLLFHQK
Chain of Cytochrome P450 1A2 (Homo sapiens) (P05177 whole entry, looked up): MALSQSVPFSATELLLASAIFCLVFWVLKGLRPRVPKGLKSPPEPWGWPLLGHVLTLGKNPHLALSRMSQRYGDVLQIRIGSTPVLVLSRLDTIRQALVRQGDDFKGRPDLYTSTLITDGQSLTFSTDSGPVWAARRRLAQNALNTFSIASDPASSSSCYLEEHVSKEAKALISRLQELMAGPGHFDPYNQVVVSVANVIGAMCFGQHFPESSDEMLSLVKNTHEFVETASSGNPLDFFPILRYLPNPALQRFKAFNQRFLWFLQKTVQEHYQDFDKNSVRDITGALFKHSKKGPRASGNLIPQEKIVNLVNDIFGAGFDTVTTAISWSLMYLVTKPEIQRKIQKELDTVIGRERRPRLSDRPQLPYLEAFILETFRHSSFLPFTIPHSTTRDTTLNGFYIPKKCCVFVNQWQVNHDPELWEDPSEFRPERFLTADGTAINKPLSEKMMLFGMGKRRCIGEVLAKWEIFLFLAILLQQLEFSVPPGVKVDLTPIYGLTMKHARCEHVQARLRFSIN
Chain of Cytochrome P450 2D6 (Homo sapiens) (P10635 whole entry, looked up): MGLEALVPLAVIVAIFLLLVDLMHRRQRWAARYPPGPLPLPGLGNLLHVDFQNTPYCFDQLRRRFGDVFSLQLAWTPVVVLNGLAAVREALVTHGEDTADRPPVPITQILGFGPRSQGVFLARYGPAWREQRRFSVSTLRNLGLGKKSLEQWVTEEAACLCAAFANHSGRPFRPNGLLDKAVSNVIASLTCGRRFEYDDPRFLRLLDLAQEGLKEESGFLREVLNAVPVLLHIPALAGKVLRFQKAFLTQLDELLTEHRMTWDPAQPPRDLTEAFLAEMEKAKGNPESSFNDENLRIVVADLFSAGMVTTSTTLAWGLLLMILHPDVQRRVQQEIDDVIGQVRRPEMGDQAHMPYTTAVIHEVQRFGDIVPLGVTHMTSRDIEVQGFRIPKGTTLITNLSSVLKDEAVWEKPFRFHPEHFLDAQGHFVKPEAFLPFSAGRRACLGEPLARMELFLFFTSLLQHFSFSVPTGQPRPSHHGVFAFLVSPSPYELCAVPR
Chain of Ubiquitin carboxyl-terminal hydrolase 1 (Homo sapiens) (O94782 whole entry, looked up): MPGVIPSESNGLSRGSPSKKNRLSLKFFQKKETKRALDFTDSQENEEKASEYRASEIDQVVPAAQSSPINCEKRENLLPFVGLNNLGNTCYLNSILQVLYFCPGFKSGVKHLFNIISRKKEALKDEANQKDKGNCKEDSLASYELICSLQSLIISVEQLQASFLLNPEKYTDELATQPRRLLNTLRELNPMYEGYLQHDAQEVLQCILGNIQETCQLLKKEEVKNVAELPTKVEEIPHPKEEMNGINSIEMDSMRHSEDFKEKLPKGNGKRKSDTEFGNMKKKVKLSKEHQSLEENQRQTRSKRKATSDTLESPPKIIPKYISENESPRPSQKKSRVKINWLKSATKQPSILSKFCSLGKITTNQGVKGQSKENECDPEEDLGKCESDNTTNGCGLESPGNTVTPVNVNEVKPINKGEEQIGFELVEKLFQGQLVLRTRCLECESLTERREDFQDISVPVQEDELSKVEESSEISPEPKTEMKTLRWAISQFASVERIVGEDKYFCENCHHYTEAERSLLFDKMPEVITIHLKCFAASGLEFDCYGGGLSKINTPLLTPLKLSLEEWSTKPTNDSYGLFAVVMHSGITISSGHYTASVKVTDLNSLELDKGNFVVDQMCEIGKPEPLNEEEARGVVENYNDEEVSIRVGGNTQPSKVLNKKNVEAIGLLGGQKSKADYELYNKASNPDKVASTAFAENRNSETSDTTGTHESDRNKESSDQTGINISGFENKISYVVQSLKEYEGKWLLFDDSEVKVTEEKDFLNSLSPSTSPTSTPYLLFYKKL
Chain of Cytochrome P450 2C19 (Homo sapiens) (P33261 whole entry, looked up): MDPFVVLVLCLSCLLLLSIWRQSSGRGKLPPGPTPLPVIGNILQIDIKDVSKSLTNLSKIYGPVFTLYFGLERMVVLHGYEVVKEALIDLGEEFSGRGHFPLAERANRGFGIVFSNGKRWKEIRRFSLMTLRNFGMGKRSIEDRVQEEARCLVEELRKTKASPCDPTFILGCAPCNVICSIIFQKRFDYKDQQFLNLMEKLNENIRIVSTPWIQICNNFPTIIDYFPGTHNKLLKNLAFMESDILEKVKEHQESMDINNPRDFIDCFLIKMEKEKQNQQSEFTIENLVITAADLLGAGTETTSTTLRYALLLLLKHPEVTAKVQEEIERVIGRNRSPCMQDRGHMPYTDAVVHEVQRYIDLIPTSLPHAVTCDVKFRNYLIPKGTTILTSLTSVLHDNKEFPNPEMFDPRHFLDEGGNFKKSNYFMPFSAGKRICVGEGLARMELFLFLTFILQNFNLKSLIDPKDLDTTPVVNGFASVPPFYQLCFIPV

Structure (SMILES)	Potency [1]	activity change, negative = inhibition [2]	activity change, negative = inhibition [3]	activity, negative = inhibition [4]	Potency [5]	Potency [6]	Potency [7]	activity change, negative = inhibition [8]	max response [8, 19] [%]	max response [8, 20] [%]	outcome [9]	Potency [10]	Potency [11]	Potency [12]	Potency [13]	Potency [14]	Potency [15]	outcome [16]	Potency [17]	Potency [18]
COCC(=O)N1CCC2(CCCN(c3ccc(-c4ccccc4)cc3)C2)CC1	> 11.4 µM (inactive)	-7.31% (inactive)	3.92% (inactive)	-7.13% (inactive)	> 46 µM (inactive)	inactive	inactive	-5.34% (inactive)	18.5	14.9	inactive	–	–	–	–	–	–	–	–	–
Cc1nc2cnc(N3CCNCC3)nc2n(C2CC2)c1=O	> 11.4 µM (inactive)	5.94% (inactive)	3.04% (inactive)	-7.48% (inactive)	> 46 µM (inactive)	inactive	inactive	0.607% (inactive)	18.2	19.1	inactive	> 9.22 µM (inactive)	–	–	–	–	–	–	–	–
COc1ccc(NC(=O)N2CCCC3(CCN(C(=O)c4ccncc4)CC3)C2)cc1	> 11.4 µM (inactive)	-8.03% (inactive)	-13.4% (inactive)	-2.92% (inactive)	> 46 µM (inactive)	inactive	–	4.52% (inactive)	10.2	18.3	inactive	–	–	–	–	–	–	–	–	–
Cc1cccc(CNc2cc(-c3ccoc3)ncn2)c1	> 11.4 µM (inactive)	-15.6% (inactive)	12% (inactive)	-3.91% (inactive)	> 46 µM (inactive)	inactive	inactive	5.52% (inactive)	-1.87	6.63	inactive	> 46 µM (inactive)	7.94 µM (active)	inactive	inactive	–	–	–	–	–
COC(=O)N1CCC2(CC1)CCN(C(c1ccccc1)c1ccccc1)CC2	> 11.4 µM (inactive)	-7.14% (inactive)	–	–	> 46 µM (inactive)	inactive	inactive	2.35% (inactive)	5.65	12.4	inactive	–	–	12.6 µM (active)	–	inactive	7.94 µM (active)	–	–	–
Cc1ccccc1-c1cncnc1NC1CCNCC1	> 11.4 µM (inactive)	11.7% (inactive)	-1.26% (inactive)	20.9% (inactive)	> 46 µM (inactive)	inactive	inactive	3.19% (inactive)	12.9	16	inactive	> 46 µM (inactive)	–	inactive	–	–	–	inactive	inactive	–
Cc1ccccc1-c1cc(Nc2ccc(F)cc2)ncn1	> 11.4 µM (inactive)	-11.7% (inactive)	6.17% (inactive)	-0.99% (inactive)	> 46 µM (inactive)	inactive	–	9.27% (inactive)	-1.72	7.96	inactive	> 46 µM (inactive)	–	inactive	inactive	–	–	inactive	–	0.631 µM (active)
